Values joined by “and” are separate entries in the source; they are usually repeats but may differ in a detail not shown here. Equal entries are not always repeated. Inconclusive results are not listed. More than one record can exist for a structure, and the calls need not agree. Active and inactive are the calls of the source. Rule for the calls, unless noted: active = hit-call score of the fitted dose curve at least 0.9, where 1 is the maximum; inactive = score below 0.9.
Experiments:
[1] = read-out: Interleukin-1 alpha (IL1a), IL1A (gene 3552); experiment: BSK_LPS_IL1a: BioMAP Diversity Plus: LPS Assay for Interleukin-1 alpha (IL1a) Biomarker Activity (AID 2283080); settings: primary human HUVEC with PBMC; actives raise or lower the signal
How it was run: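 HUVEC/PBMC co-culture, LPS system; 24 h after dosing; IL-1a by ELISA; gain or loss of signal fitted bidirectionally vs DMSO baseline.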

[2] = read-out: Monocyte Chemoattractant Protein-1 (MCP1), CCL2 (gene 6347); experiment: BSK_LPS_MCP1: BioMAP Diversity Plus: LPS Assay for Monocyte Chemoattractant Protein-1 (MCP1) Biomarker Activity (AID 2283081); settings: primary human HUVEC with PBMC; actives raise or lower the signal;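 for AC50: secreted MCP-1 protein quantified by ELISA in culture supernatant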
How it was run: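 ELISA read-out of MCP-1 after 24 h chemical dosing of a human umbilical vein endothelial cell/peripheral blood mononuclear cell co-culture stimulated with LPS. Gain or loss of signal fitted relative to DMSO controls.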

[3] = BSK_LPS_PGE2: BioMAP Diversity Plus: LPS Assay for Prostaglandin E2 (PGE2) Biomarker Activity (AID 2283082); settings: primary human HUVEC with PBMC; actives raise or lower the signal;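 for AC50: secreted prostaglandin E2 measured by ELISA in LPS-stimulated co-culture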
How it was run: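 Endpoint derived from bidirectional curve fitting versus DMSO of ELISA-measured PGE2 in LPS-stimulated human primary vascular co-culture (HUVEC with PBMC) harvested at 24 h.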

[4] = read-out: Macrophage colony-stimulating factor (MCSF), CSF1 (gene 1435); experiment: BSK_LPS_MCSF: BioMAP Diversity Plus: LPS Assay for Macrophage colony-stimulating factor (MCSF) Biomarker Activity (AID 2283083); settings: primary human HUVEC with PBMC; actives raise or lower the signal
How it was run: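 HUVEC + PBMC co-culture (human primary), 24 h post-dose; M-CSF by ELISA; gain/loss of signal fitted bidirectionally vs DMSO baseline.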

[5] = read-out: Tissue Factor, F3 (gene 2152); experiment: BSK_LPS_TissueFactor: BioMAP Diversity Plus: LPS Assay for Tissue Factor Biomarker Activity (AID 2283084); settings: primary human HUVEC with PBMC; actives raise or lower the signal
How it was run: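 HUVEC/PBMC co-culture, LPS-activated; CD142 ELISA read 24 h post-dose; bidirectional curve fit vs DMSO negative control.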

[6] = read-out: Tumor necrosis factor (Homo sapiens) (UniProt P01375); experiment: BSK_LPS_TNFa: BioMAP Diversity Plus: LPS Assay for Tumour Necrosis Factor alpha (TNFa) Biomarker Activity (AID 2283085); settings: primary human HUVEC with PBMC; actives raise or lower the signal
How it was run: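 Primary human vascular co-culture of HUVEC and PBMC; TNFa ELISA 24 h after treatment, analysed as increase or decrease relative to DMSO control.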

[7] = read-out: Vascular cell adhesion molecule 1 (VCAM1), VCAM1 (gene 7412); experiment: BSK_LPS_VCAM1: BioMAP Diversity Plus: LPS Assay for Vascular cell adhesion molecule 1 (VCAM1) Biomarker Activity (AID 2283086); settings: primary human HUVEC with PBMC; actives raise or lower the signal
How it was run: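 Primary human vascular co-culture (umbilical vein endothelium plus PBMC) stimulated with LPS received chemical; 24 h later VCAM-1 was read by ELISA. Overt cytotoxicity was assessed by sulforhodamine B staining of parallel cultures at the same time point.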

[8] = read-out: CD38, CD38 (gene 952); experiment: BSK_SAg_CD38: BioMAP Diversity Plus: SAg Assay for CD38 Biomarker Activity (AID 2283087); settings: primary human HUVEC with PBMC; actives raise or lower the signal
How it was run: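 Fluorescence ELISA of cell-surface CD38 served as the read-out, with either increase or decrease fitted against DMSO controls. Cells were a human umbilical vein endothelium plus PBMC co-culture under SEB/TSST-1 stimulation, measured 24 h after dosing.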

[9] = read-out: CD40, CD40 (gene 958); experiment: BSK_SAg_CD40: BioMAP Diversity Plus: SAg Assay for CD40 Biomarker Activity (AID 2283088); settings: primary human HUVEC with PBMC; actives raise or lower the signal
How it was run: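 HUVEC/PBMC co-culture, 24 h post-dose; CD40 by ELISA, fluorescence intensity; bidirectional fit vs DMSO negative control.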

[10] = read-out: CD69, CD69 (gene 969); experiment: BSK_SAg_CD69: BioMAP Diversity Plus: SAg Assay for CD69 Biomarker Activity (AID 2283089); settings: primary human HUVEC with PBMC; actives raise or lower the signal;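 for AC50: cell surface CD69 protein quantified by ELISA with fluorescence detection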
How it was run: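 Values derive from bidirectional fitting relative to DMSO vehicle. Cells: umbilical vein endothelium plus peripheral blood mononuclear cells, treated 24 h before fluorescent ELISA for CD69.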

[11] = read-out: Monocyte Chemoattractant Protein-1 (MCP1), CCL2 (gene 6347); experiment: BSK_SAg_MCP1: BioMAP Diversity Plus: SAg Assay for Monocyte Chemoattractant Protein-1 (MCP1) Biomarker Activity (AID 2283090); settings: primary human HUVEC with PBMC; actives raise or lower the signal
How it was run: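 MCP-1 levels in the endothelial–PBMC SAg co-culture were quantified by ELISA at 24 h post-dosing; both increases and decreases versus DMSO scored. Cytotoxicity monitored by SRB total protein in parallel cultures.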

[12] = read-out: E-selectin (Homo sapiens) (UniProt P16581); experiment: BSK_SAg_Eselectin: BioMAP Diversity Plus: SAg Assay for Eselectin Biomarker Activity (AID 2283091); settings: primary human HUVEC with PBMC; actives raise or lower the signal
How it was run: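 E-selectin ELISA readout at 24 h post-dosing in human umbilical vein endothelial cell/PBMC co-culture; gain or loss of signal fitted relative to DMSO baseline.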

[13] = read-out: Monokine induced gamma interferon (MIG), CXCL9 (gene 4283); experiment: BSK_SAg_MIG: BioMAP Diversity Plus: SAg Assay for Monokine induced gamma interferon (MIG) Biomarker Activity (AID 2283092); settings: primary human HUVEC with PBMC; actives raise or lower the signal
How it was run: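 Values reflect bidirectional fitting of ELISA-measured MIG against DMSO vehicle, taken 24 h after dosing of a co-culture of human umbilical vein endothelial cells and peripheral blood mononuclear cells.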

[14] = read-out: Interleukin-8 (IL8), CXCL8 (gene 3576); experiment: BSK_SAg_IL8: BioMAP Diversity Plus: SAg Assay for Interleukin-8 (IL8) Biomarker Activity (AID 2283094); settings: primary human HUVEC with PBMC; actives raise or lower the signal
How it was run: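 In this co-culture of human umbilical vein endothelium with peripheral blood mononuclear cells, IL-8 is assayed by ELISA at 24 h. DMSO serves as baseline for bidirectional curve fitting.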

[15] = BSK_SAg_Proliferation: Cell Proliferation Assessment in the BioMAP Diversity Plus: SAg Assay (AID 2283095); settings: primary human HUVEC with PBMC;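 note: relative cell number as total protein by SRB absorbance in sub-confluent culture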
How it was run: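 Readout is SRB-stained protein (560 nm) in a primary human HUVEC and PBMC co-culture; sub-confluent cultures are read at 96 h. Activity is fitted bidirectionally using DMSO as baseline.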

[16] = BSK_SAg_SRB: Viability Assessment in the BioMAP Diversity Plus: SAg Assay (AID 2283096); settings: primary human HUVEC with PBMC;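 note: cells read one day after compound addition; hits may be either gain or loss of signal compared with DMSO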
How it was run: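 Human umbilical vein endothelial cells co-cultured with PBMC, read 24 h after compound dosing. Total protein measured by sulforhodamine B staining (0.1% SRB after 10% TCA fixation, absorbance 560 nm); bidirectional fit versus DMSO baseline.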

[17] = BSK_SAg_PBMCCytotoxicity: PBMC Cytotoxicity Assessment in the BioMAP Diversity Plus: SAg Assay (AID 2283093); settings: primary human HUVEC with PBMC;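 note: PBMC viability measured as Alamar Blue reduction fluorescence at 546/580 nm; fitted both ways against DMSO so a hit may be loss or gain of signal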;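 for AC50: PBMC superantigen activated with SEB plus TSST-1 one hour after compound addition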
How it was run: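 HUVEC/PBMC co-culture; PBMC exposed to chemical 1 h before SEB and TSST-1 activation (20 ng/mL each), incubated 90 h, then Alamar Blue 6 h, fluorescence 546/580 nm. Bidirectional fit versus DMSO baseline.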

[18] = target: human CYP2D6, CYP2D6 (gene 1565) (UniProt P10635); experiment: NVS_ADME_hCYP2D6: NovaScreen (NVS) CYP450-related Enzyme Activity (ADME) Assay for human CYP2D6 (AID 2283107; active = hit-call score of the fitted dose curve at least 0.9, where 1 is the maximum)
Sequence of human CYP2D6, CYP2D6 (gene 1565) (P10635 whole entry, looked up): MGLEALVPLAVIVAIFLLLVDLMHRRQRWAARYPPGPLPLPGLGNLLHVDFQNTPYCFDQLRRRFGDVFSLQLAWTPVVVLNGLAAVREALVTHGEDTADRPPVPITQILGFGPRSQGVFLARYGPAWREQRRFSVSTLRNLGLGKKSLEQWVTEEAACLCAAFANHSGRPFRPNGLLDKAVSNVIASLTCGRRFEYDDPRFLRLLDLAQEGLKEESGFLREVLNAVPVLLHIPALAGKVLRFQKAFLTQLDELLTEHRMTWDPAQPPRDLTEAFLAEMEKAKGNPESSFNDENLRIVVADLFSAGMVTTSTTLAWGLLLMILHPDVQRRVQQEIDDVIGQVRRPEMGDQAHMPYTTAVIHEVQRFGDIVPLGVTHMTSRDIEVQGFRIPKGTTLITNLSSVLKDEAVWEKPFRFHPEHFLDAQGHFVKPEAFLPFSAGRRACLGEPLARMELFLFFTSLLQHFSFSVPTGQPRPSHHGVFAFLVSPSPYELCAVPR
How it was run: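 Fluorescence intensity read 1 h post-dosing; insect-cell-expressed recombinant protein with fluorogenic substrate, no cells. Activity is scored as signal loss relative to acetonitrile baseline, first at a single 10 uM concentration in duplicate, then as concentration series for confirmed actives.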

[19] = target: human CYP2C9, CYP2C9 (gene 1559) (UniProt P11712); experiment: NVS_ADME_hCYP2C9: NovaScreen (NVS) CYP450-related Enzyme Activity (ADME) Assay for human CYP2C9 (AID 2283108; active = hit-call score of the fitted dose curve at least 0.9, where 1 is the maximum)
Sequence of human CYP2C9, CYP2C9 (gene 1559) (P11712 whole entry, looked up): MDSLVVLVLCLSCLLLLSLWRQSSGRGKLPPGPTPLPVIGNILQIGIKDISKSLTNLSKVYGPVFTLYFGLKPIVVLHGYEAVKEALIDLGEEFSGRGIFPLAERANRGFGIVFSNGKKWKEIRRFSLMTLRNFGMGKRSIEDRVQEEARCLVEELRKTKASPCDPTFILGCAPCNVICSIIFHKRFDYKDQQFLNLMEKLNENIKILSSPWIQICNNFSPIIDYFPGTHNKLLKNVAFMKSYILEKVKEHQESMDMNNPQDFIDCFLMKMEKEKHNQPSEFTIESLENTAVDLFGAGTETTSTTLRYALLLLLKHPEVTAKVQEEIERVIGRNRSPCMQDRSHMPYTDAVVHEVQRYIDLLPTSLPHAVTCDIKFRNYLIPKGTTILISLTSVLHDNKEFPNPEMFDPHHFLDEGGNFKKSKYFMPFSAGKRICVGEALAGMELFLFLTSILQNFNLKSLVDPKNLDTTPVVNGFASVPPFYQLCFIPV
How it was run: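 Recombinant human CYP2C9 expressed in SF9 cells, fluorogenic substrate, fluorescence read 0.75 h after dosing. Chemicals first run in duplicate at 10 uM, with actives followed in concentration series; loss of signal versus acetonitrile baseline.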

Measured: AC50

Sequence of Tumor necrosis factor (Homo sapiens) (P01375 whole entry, looked up): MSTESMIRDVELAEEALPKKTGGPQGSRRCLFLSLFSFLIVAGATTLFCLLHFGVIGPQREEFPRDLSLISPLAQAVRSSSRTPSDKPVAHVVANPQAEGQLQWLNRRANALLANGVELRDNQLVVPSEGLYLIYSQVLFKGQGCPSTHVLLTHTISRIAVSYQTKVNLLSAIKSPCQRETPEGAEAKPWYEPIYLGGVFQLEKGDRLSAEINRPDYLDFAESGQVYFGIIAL
Sequence of E-selectin (Homo sapiens) (P16581 whole entry, looked up): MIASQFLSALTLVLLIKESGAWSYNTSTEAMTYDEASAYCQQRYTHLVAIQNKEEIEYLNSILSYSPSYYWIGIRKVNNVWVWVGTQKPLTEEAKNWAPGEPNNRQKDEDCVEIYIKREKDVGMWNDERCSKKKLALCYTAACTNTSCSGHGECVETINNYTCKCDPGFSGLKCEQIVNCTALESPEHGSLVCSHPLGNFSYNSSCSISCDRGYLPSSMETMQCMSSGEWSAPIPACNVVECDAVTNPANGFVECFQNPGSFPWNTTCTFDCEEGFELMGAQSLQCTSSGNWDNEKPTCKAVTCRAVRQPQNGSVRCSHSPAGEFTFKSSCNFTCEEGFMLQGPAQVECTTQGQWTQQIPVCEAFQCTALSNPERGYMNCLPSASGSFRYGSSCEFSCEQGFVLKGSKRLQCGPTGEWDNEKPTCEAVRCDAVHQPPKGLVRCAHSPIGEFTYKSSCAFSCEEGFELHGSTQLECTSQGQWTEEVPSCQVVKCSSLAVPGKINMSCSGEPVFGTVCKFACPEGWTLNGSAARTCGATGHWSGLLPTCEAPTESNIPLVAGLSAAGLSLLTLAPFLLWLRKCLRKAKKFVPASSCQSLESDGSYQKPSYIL

C=CC(F)(F)C(F)(F)C(F)(F)C(F)(F)C(F)(F)C(F)(F)C(F)(F)C(F)(F)C=C
inactive: [1] | [2] | [3] | [4] | [5] | [6] | [7] | [8] | [9] | [10] | [11] | [12] | [13] | [14] | [15] | [16]

O[Si](c1ccccc1)(c1ccccc1)c1ccccc1
inactive: [1] | [5] | [6] | [7]
active: [2] 28.9 µM | [3] 11.6 µM | [4] 20 µM | [8] 32.6 µM | [9] 29.6 µM | [10] 31.7 µM | [11] 32.5 µM | [12] 31 µM | [13] 31.1 µM | [17] 30.5 µM | [14] 20 µM | [15] 32.6 µM | [16] 26.8 µM

Oc1ccc(Nc2ccccc2)cc1
active: [3] 0.668 µM | [7] 20 µM | [8] 20 µM | [9] 8.57 µM | [10] 14 µM | [11] 20 µM | [12] 25.1 µM | [15] 3.84 µM | [19] 0.451 µM
inactive: [1] | [2] | [4] | [5] | [6] | [13] | [16] | [18]

O=C(Cl)C(F)(F)C(F)(F)C(F)(F)C(F)(F)C(F)(F)C(F)(F)C(F)(F)C(F)(F)F
active: [2] 45.7 µM and 47.4 µM and 54.8 µM | [5] 39.5 µM and 30 µM | [6] 54.8 µM and 48.8 µM and 47.2 µM | [7] 30 µM and 40.7 µM and 45.5 µM | [8] 39.6 µM and 30 µM | [9] 30 µM and 48.9 µM | [10] 24.5 µM and 30 µM and 43.1 µM | [11] 44.8 µM and 43.8 µM | [16] 42.7 µM and 42.8 µM and 30 µM
inactive: [1] | [3] | [4] | [5] | [8] | [9] | [11] | [12] | [13] | [15]

FC(F)(Br)C(F)(F)C(F)(F)C(F)(F)C(F)(F)C(F)(F)Br
inactive: [1] | [2] | [3] | [4] | [5] | [6] | [7] | [8] | [9] | [10] | [11] | [12] | [13] | [17] | [14] | [15] | [16]

FC(F)(F)C(F)(F)C(F)(F)C(F)(F)C(F)(F)C(F)(F)C(F)(F)I
inactive: [1] | [2] | [3] | [4] | [5] | [6] | [7] | [8] | [9] | [10] | [11] | [12] | [13] | [15] | [16]

CCCCCCOC(=O)c1ccccc1O
inactive: [1] | [2] | [3] | [4] | [5] | [8] | [13] | [16]
active: [2] 40.6 µM | [3] 39.8 µM | [5] 40.6 µM | [6] 37.3 µM and 39.6 µM | [7] 40.2 µM and 38.2 µM | [8] 40.5 µM | [9] 45.2 µM and 29.1 µM | [10] 39.3 µM and 45.2 µM | [11] 27.6 µM and 45.1 µM | [12] 38.3 µM and 39.5 µM | [15] 38.7 µM and 45.4 µM | [16] 42.4 µM

Nc1ccc([N+](=O)[O-])cc1O
active: [18] 3.87 µM | [19] 3.74 µM
inactive: [1] | [2] | [3] | [4] | [5] | [6] | [7] | [8] | [9] | [10] | [11] | [12] | [13] | [17] | [14] | [15] | [16]

CCCCCCCCC(F)(F)C(F)(F)C(F)(F)C(F)(F)C(F)(F)C(F)(F)F
inactive: [1] | [2] | [3] | [4] | [5] | [6] | [7] | [8] | [9] | [10] | [11] | [12] | [13] | [15] | [16]

FC(F)(F)C(F)(F)C(F)(F)C(F)(F)C(F)(F)C(F)(F)C(F)(F)C(F)(F)F
inactive: [1] | [2] | [3] | [4] | [5] | [6] | [7] | [8] | [9] | [10] | [11] | [12] | [13] | [17] | [14] | [15] | [16]

C=CC(=O)OCC(F)(F)C(F)(F)C(F)(F)C(F)(F)C(F)(F)C(F)(F)C(F)(F)F
inactive: [1] | [2] | [3] | [4] | [5] | [6] | [7] | [8] | [9] | [10] | [11] | [12] | [13] | [15] | [16]
active: [15] 20 µM

Source: PubChem BioAssay (EPA / NIEHS)
